# Test results published in PubChem BioAssay (NCI).
# About 83,000 compounds went through this panel and 20% of them were active in at least one assay; those are over-represented in the sample as a whole.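 In brief: 96-well plates, 48 h treatment, single concentration, percent growth endpoint.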 Values without a mark were called inactive. Calls of active or inactive are those of the source. How the source made its calls: active means growth percent below 10; inactive means the rest.
# Columns and labels:
# Assay in all cases: NCI-60 one-dose screen, 48 h (100 = growth as untreated, 0 = no growth, -100 = all killed)
# Settings in all cases: 10 µM unless noted
# [1] = system: SR leukemia
# [2] = system: RPMI-8226 leukemia
# [3] = system: OVCAR-8 ovarian
# [4] = system: OVCAR-5 ovarian
# [5] = system: OVCAR-4 ovarian
# [6] = system: SK-OV-3 ovarian
# [7] = system: IGROV1 ovarian
# [8] = system: OVCAR-3 ovarian
# [9] = system: HS 578T breast
# [10] = system: NCI/ADR-RES ovarian
# [11] = system: BT-549 breast
# [12] = system: MDA-MB-435 melanoma
# [13] = system: SW-620 colon
# [14] = system: MCF7 breast
# [15] = system: HCT-116 colon
# [16] = system: HCC-2998 colon
# [17] = system: T-47D breast
# [18] = system: KM12 colon
Structure (SMILES),growth [1],growth [2],growth [3],growth [4],growth [5],growth [6],growth [7],growth [8],growth [9],growth [10],growth [11],growth [12],growth [13],growth [14],growth [15],growth [16],growth [17],growth [18]
N#Cc1cc(-c2nc3ccccc3s2)c(=O)n(NS(=O)(=O)c2ccc(Cl)cc2)c1N,110%,100%,110%,102%,103%,83.7%,95.5%,107%,99.7%,104%,105%,101%,97.7%,99.9%,98.5%,111%,–,–
CC(C)(C#N)N1CCN(c2ccccc2Cl)CC1,101%,105%,93.9%,97.2%,119%,103%,106%,101%,96.4%,98.8%,98.1%,97.3%,–,106%,98.4%,91.4%,102%,106%
Clc1nc(Cl)c2ncn(CC3(Cn4cnc5c(Cl)nc(Cl)nc54)COC3)c2n1,-76.1% (active),-63.5% (active),-83.7% (active),-86% (active),-87.9% (active),-99.8% (active),-93.3% (active),-93.3% (active),-43.8% (active),-57.4% (active),-93.2% (active),-85.7% (active),-88.7% (active),-52.4% (active),-100% (active),-85.3% (active),–,–
O=C(N=Nc1c(O)[nH]c2ccc(F)cc12)c1cc2ccccc2[nH]1,95.1%,92%,97.2%,103%,99.9%,110%,79.3%,101%,101%,100%,90.2%,99.6%,105%,90.1%,93.5%,100%,88.2%,102%
O=C1NC(=S)NC(=O)C1=Cc1cccc(C=C2C(=O)NC(=S)NC2=O)c1,96.9%,101%,104%,110%,105%,110%,107%,108%,103%,102%,87.5%,108%,106%,96.8%,-76% (active),107%,97.7%,107%
N#Cc1c(Nc2ccccc2)nn2cc(-c3nc4ccccc4s3)c(N)nc12,74.3%,91.9%,70.7%,88.5%,-13.7% (active),90.2%,65.5%,97%,64.3%,50.6%,67.2%,93.6%,72.2%,63.3%,76.4%,88%,68.9%,88.2%
Cc1cc2nc(-c3ccccc3)c(-c3ccccc3)nc2cc1C,76.9%,88.1%,108%,115%,98.9%,108%,112%,113%,118%,93.1%,97.5%,93%,99%,88.9%,91.4%,104%,86.5%,104%
CCC1(CC)NC(=O)c2c(c3ccc(Cl)c(Cl)c3n2C)C1C#N (centres undefined),5.94% (active),88.6%,93.6%,81.4%,91.8%,91.7%,74.6%,94.6%,97.1%,91.5%,90.6%,99.2%,102%,97.9%,76.3%,97.5%,78.5%,99.4%
COc1ccc(C(O)c2cc3c(N)c(C(=O)Nc4ccc(Br)cc4)sc3nc2C)cc1 (centres undefined),-8% (active),-4.62% (active),30.6%,59%,42.9%,27.7%,43.6%,-34.9% (active),3.84% (active),18.5%,50.8%,-39.8% (active),23.7%,18.6%,21%,46.7%,18.8%,4.23% (active)
ClCC1(Cn2cnc3c(Cl)nc(Cl)nc32)COC1,86.1%,87.7%,105%,99.5%,93.3%,93.8%,90.8%,84.4%,50.9%,106%,108%,87.6%,66.3%,76.1%,13.7%,-6.15% (active),72%,97.5%
Cc1c2c(cc[n+]1Cc1ccccc1)c1ccc(OCC3CCCCC3)cc1n2CC1CCCCC1,-57.7% (active),-45.2% (active),-90.1% (active),-95.5% (active),-94.3% (active),-53.4% (active),-70.6% (active),-100% (active),-36.2% (active),31.5%,-91% (active),-84.9% (active),-96.6% (active),-92.3% (active),-98.3% (active),-93.2% (active),–,–
NC(=O)CN1CCN(c2ccccc2Cl)CC1,99.5%,108%,122%,99.9%,124%,103%,108%,116%,102%,108%,99.2%,103%,–,102%,100%,101%,96.9%,109%
COc1cc2c(cc1[N+](=O)[O-])-c1ccc([N+](=O)[O-])cc1/C2=N/NC(N)=S,42.6%,66.1%,51.9%,98.9%,57.6%,96.5%,47.9%,73.7%,77.3%,69.6%,61.6%,–,40.6%,22.5%,33.8%,72.8%,57.4%,70.5%
COc1cc2nc(-c3ccc(C(F)(F)F)cc3)cc(OCCN3CCC(O)CC3)c2cc1OC,35.4%,41.2%,80%,51%,88.3%,85.4%,42.1%,93.8%,79.1%,53.5%,52.3%,94.4%,91.8%,93.1%,55.3%,77.9%,74.9%,86.8%
COc1ccncc1C#Cc1cncc(C(=O)Nc2ccc(CN3CCN(C)CC3)c(C(F)(F)F)c2)c1,9.65% (active),25.8%,36.7%,22.2%,30.7%,32.7%,11.3%,43.5%,11.8%,54.6%,50.9%,15.4%,4.42% (active),6.1% (active),8.44% (active),40.9%,55.9%,6.75% (active)
CSc1nc(O)c(-c2ccccc2)c(=O)[nH]1,96%,102%,101%,97.5%,108%,116%,104%,120%,110%,106%,103%,101%,98.8%,96.3%,99.4%,–,100%,103%
Clc1cc(Cl)cc(N2N=C(c3cccc(Nc4ccncc4)c3)CC2c2ccc3c(c2)OCO3)c1 (centres undefined),2.87% (active),11.3%,-21% (active),86.7%,14.9%,74.1%,2.89% (active),52.3%,50.6%,66.9%,93.8%,-85.4% (active),-84.1% (active),-19.3% (active),65.3%,-40.8% (active),63.4%,-51.6% (active)
Clc1nc(Nc2ccccc2)nc(Nc2ccccc2)n1,45.8%,82.8%,112%,101%,86.1%,96.5%,91.9%,103%,121%,94.6%,90.5%,108%,108%,92.4%,93.2%,93.3%,76.1%,102%
